From PubChem BioAssay AID431 (Sanford-Burnham Center for Chemical Genomics, 2006)
The whole screen tested about 63,000 compounds, of which about 1,100 (1.7%) were called active. The full list was thinned out, with actives kept by preference. Entries with a potency or affinity are not part of this list. A number with no mark means an inactive call.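 The calls were made as follows: active = compounds whose percent cytotoxicity in the single-dose primary screen, scaled between solvent and toxic-drug controls, exceeds 50; inactive = the rest.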

Assay: cytotoxicity in KRAS-transformed pancreatic duct cells, primary screen, cell-based, fluorescence, HTS (AID 431);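 also: 0% = DMSO solvent wells and 100% = doxorubicin-treated wells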
Conditions: HPDE-C7K KRASV12 cells, Alamar Blue viability, 48 h; at 10 µM; stronger effect = higher value

Compound	cytotoxicity
CCCN(CCC)S(=O)(=O)c1ccc(C(=O)Nc2nnc(-c3cc(OC)cc(OC)c3)o2)cc1	52.7% (active)
COc1ccccc1N1CCN(CC(O)COc2c(OC)cccc2OC)CC1 (configuration not stated)	3.7%
CC(C)(O)C1=NOC(c2ccccc2)C1 (configuration not stated)	6.7%
COc1cccc(OC)c1-c1nn2c(-c3ccccc3Cl)nnc2s1	17.5%
O=C1COc2ccc3ccccc3c2CN1	-9.6%
O=C(c1cccs1)n1cc(C(=S)N2CCOCC2)c2ccccc21	10%
O=C(CCCOc1ccc(Cl)cc1Cl)N1CCN(c2ccccn2)CC1	1.2%
Cc1nc2ccccc2n1-c1ccccc1	-12.4%
N#C/C(=C\c1ccc(O)c(O)c1)C(=O)NCCCc1ccccc1	54.7% (active)
CCCCCCNC(=O)c1c(O)c2ccccc2[nH]c1=O	-1.5%
CC(=O)NC1CSCC1OC(C)=O (configuration not stated)	-14.9%
Cn1c(-c2ccc3c(c2)OCO3)cnc1N	8.4%
O=C(COC(=O)CN1C(=O)c2ccccc2C1=O)Nc1ncc(Cl)cc1Cl	-11.3%
COc1ccc(CNC(=O)C2CC(c3ccc(F)cc3)=NO2)cc1 (configuration not stated)	1.6%
COc1ccccc1NC(=O)N(Cc1ccco1)Cc1cc2ccc(C)c(C)c2[nH]c1=O	63.7% (active)
CCn1cc(C(=O)NCc2ccccn2)c(=O)c2cc(F)c(N3CCN(C)CC3)cc21	2.1%
CCOC(=O)C1CCN(Cc2ccccc2C(F)(F)F)CC1	-13.3%
Cc1ccc(-n2nc(C)c3c(-c4cccs4)c(C#N)c(N)nc32)cc1	4%
O=C(c1cc(-c2ccccn2)nc2c(Cl)cccc12)N1CCN(C(=O)C2CCCO2)CC1 (configuration not stated)	0.1%
Oc1ccccc1Nc1nc(NCC2CCCO2)c2ccccc2n1 (configuration not stated)	12.1%
Cc1cnc(NC(=O)CSc2ncc(-c3ccccc3)n2Cc2ccco2)s1	-4.7%
COc1ccc(-c2cc(-c3cc(F)ccc3O)[nH]n2)cc1OC	8.8%
Fc1ccc(C2=Nn3c(nnc3-c3n[nH]c4c3CCC4)SC2)cc1	1.2%
CCCCOC(=O)Cn1c(=O)oc2ccc(C)cc21	5.8%
Cc1nn(-c2ccccc2)c(OC(=O)c2cccs2)c1S(=O)(=O)c1ccccc1	1.2%
CCOC(=O)Cn1c(=O)n(Cc2ccco2)c(=O)c2ccc(C(=O)NCCc3ccccc3)cc21	7.3%

Compound	cytotoxicity
CCOc1cc(N2CCOCC2)c(OCC)cc1NC1=NCCCCC1	-3.3%
COC(=O)C1=C(C)N(c2ccc(F)c(Cl)c2)C(=O)C1	0.2%
CCOC(=O)C1CCCN(c2nc3ccccc3nc2C(C#N)C(=O)OC(C)COC)C1 (configuration not stated)	31.8%
CCCn1c(C)nc2c(c1=O)c1nc3ccccc3nc1n2CCC1=CCCCC1	16.1%
CC1(C)CC(=O)c2cc(C(=O)N3CCN(CCO)CC3)c(=O)n(-c3ccc(Cl)cc3)c2C1	-8.4%
CCc1cc2c(N3CCN(c4nnc(CC)s4)CC3)ncnc2s1	19.4%
CCC(c1nnnn1Cc1ccco1)N(CCc1ccccc1)Cc1cc2ccc(OC)cc2[nH]c1=O (configuration not stated)	50.4% (active)
Cc1ccc(C(=O)N2CCCC2)cc1S(=O)(=O)Nc1ccccc1	-7%
CC(=O)O[C@]1(C(C)=O)CC[C@H]2[C@@H]3C=C(C)C4=CC(=O)CC[C@]4(C)[C@H]3CC[C@@]21C	-15.6%
O=C(Nc1nnc(-c2ccccc2Cl)o1)c1ccc(S(=O)(=O)N2CCCCCC2)cc1	43.8%
CCCn1c(Sc2nnnn2-c2ccccc2)n[nH]c1=O	-14.1%
Cn1c(CNc2ccc(Cl)cc2)nc2ccccc21	-9.8%
COC(=O)CSc1nnc(CCc2nc3ccccc3[nH]2)n1C	-3.8%
CC(C)(C)N1C(=O)Cc2c1nc(N)c1c(N)nc(N3CCCCC3CO)c(C#N)c21 (configuration not stated)	59.9% (active)
Cc1cccn2c(=O)c3cc(C(=O)N4CCc5ccccc54)n(C)c3nc12	1.3%
O=C(c1c[nH]c2ccccc12)C(O)C(c1ccccc1)N1CCOCC1 (configuration not stated)	-15.9%
O=C(Cn1ncc2c1-c1ccccc1OC2)N(Cc1ccco1)C1CCCCC1	2.4%
C=CCn1c2ccccc2c2nnc(SCCCn3c(=O)[nH]c4ccccc43)nc21	68.6% (active)
COc1ccccc1Oc1nc2c(c(=O)n(Cc3ccccc3F)c(=O)n2C)n1C	18.8%
COCC(C)NC(=O)CCS(=O)(=O)c1nc(-c2ccc(OC)cc2)cc(C(F)(F)F)n1 (configuration not stated)	52.3% (active)
CCCC(=O)NCCCCNC(=O)CCC	-12.2%
CCCCn1c(NC(=O)c2ccccc2)c(C#N)c2nc3ccccc3nc21	112% (active)
COC(=O)c1sc(NC(=O)c2ccco2)nc1C	-3.1%
C#CCSC1=C(C#N)C(c2cccs2)C(C(=O)OCC)=C(C)N1 (configuration not stated)	53.6% (active)
CCCC(=O)NC(c1ccco1)c1cc(Cl)c2cccnc2c1O (configuration not stated)	59.2% (active)
CC1(N2CCCCC2)CC2(O)C(=[N+]1[O-])CCC/C2=N\O (configuration not stated)	15.9%

Compound	cytotoxicity
O=C1c2ccccc2NC(c2ccccc2)N1Cc1ccco1 (configuration not stated)	-5.8%
COc1cccc(OCCn2c(C)c(/C=N/n3cnnc3)c3ccccc32)c1	85.9% (active)
CCCCCC(=O)O[C@]1(C(C)=O)CC[C@H]2[C@@H]3CCC4=CC(=O)CC[C@]4(C)[C@H]3CC[C@@]21C	118% (active)
COc1ccc(CCn2c(N)c(C(=O)NCc3ccco3)c3nc4ccccc4nc32)cc1OC	57.5% (active)
O=C(NCc1ccncc1)c1ccc(Br)o1	-21.6%
Cc1ccc(C(=O)N2CCN(c3cccc(Cl)c3)CC2)cc1C	27.4%
O=C(CSc1nc2sc3c(c2c(=O)n1-c1ccccc1)CCCC3)NCc1ccco1	71.9% (active)
O=C(c1ccc(Cl)cc1)c1ccc(OCC(O)CN2CCOCC2)cc1 (configuration not stated)	2.3%
CCOC(=O)CS(=O)(=O)c1nc(-c2ccccc2)cc(C(F)(F)F)n1	34.5%
Cc1ccc(C2CC(=O)Nc3cc4c(cc32)OCCO4)s1 (configuration not stated)	7.5%
COC(=O)c1c(NC(=O)CSc2nc3c(c(=O)n(C)c(=O)n3C)n2C(C)C)sc(C)c1C	-14%
Nc1c(NCCCN2CCOCC2)c2ccccc2oc1=O	6.2%
CN1CC2=Cc3ccccc3OC23Oc2ccccc2C=C3C1	60.6% (active)
CCCCCC(=O)Nc1cccc(-c2nc3ncccc3o2)c1	-7%
CCn1c(=O)c(C(=O)Nc2cccnc2)c(O)c2ccccc21	11.7%
Cc1cccc(C)c1N(CC(=O)Nc1cccc(N(C)S(C)(=O)=O)c1)S(C)(=O)=O	-7.3%
CCc1nc(N2CCN(C(=O)c3ccccc3)CC2)c(C#N)c2c1COC(C)(C)C2	5.9%
COCCOC(=O)c1[nH]c2c(c1C)C(=O)C(C(=O)OC)C(C)C2 (configuration not stated)	0%
CCNc1nc(SCC(=O)OC)nc(N2CCOCC2)n1	-13.2%
CCCCCOC(=O)c1ccc(NC(=O)c2ccco2)cc1	80.3% (active)
Clc1ccc(-c2nc(NCCN3CCOCC3)c3ccccc3n2)cc1	40.9%
CCOc1ccc(-c2nnc3n2N=C(c2ccc(OC)cc2)CS3)cc1	-5%
Cc1cccc2cc(CN(CCCO)C(=O)Nc3ccccc3Cl)c(=O)[nH]c12	-2.4%
CC(C)c1nc(N2CCN(C(=O)c3ccco3)CC2)c2c3c(sc2n1)CCCC3	-14.3%
CCOC(=O)c1[nH]c(C)c(C(=O)Nc2ccc(Cl)cc2)c1C	10.1%
O=C(NC1CCCc2ccccc21)C1CCN(S(=O)(=O)c2cnc[nH]2)CC1 (configuration not stated)	-2.5%

Compound	cytotoxicity
Cc1ccc(N(CC(=O)Nc2ccc3c(c2)OCCO3)S(=O)(=O)c2c(C)n[nH]c2C)cc1	9.8%
CCCCn1c(-c2cc(Cl)ccc2OC)n[nH]c1=S	-11.5%
COc1ccccc1Nc1nc(-c2cccs2)cs1	18.3%
COc1nc(-c2ccccc2)ccc1-c1noc(-c2ccco2)n1	-3%
Cc1ccc(Cl)cc1N1CCN(C(CC(C)C)c2nnnn2CC2CCCO2)CC1 (configuration not stated)	39.6%
COc1ccccc1CC(=O)N1CCN(c2cccc(C(F)(F)F)c2)CC1	-1.7%
C(=C\CSc1nnnn1-c1ccccc1)/CSc1nnnn1-c1ccccc1	-12.8%
CCCOC(=O)c1ccc(OC(=O)c2ccco2)cc1	1.8%
O=C(CN1CCN(S(=O)(=O)c2ccc(F)cc2)CC1)Nc1ccc2c(c1)OCO2	0.6%
COc1ccc(OC)c2[nH]c(=O)c(CCNC(=O)CC(C)C)cc12	-6.6%
NC1=NC(c2ccc(Cl)cc2)n2c(nc3ccccc32)N1 (configuration not stated)	-23.5%
CCOC(=O)CSC1=C(C#N)C(=O)NC(c2ccc(OC)c(OC)c2)S1 (configuration not stated)	70.5% (active)
CCC(=O)NC1(C(F)(F)F)C(=O)Nc2c1c(=O)n(C)c(=O)n2C (configuration not stated)	-2.3%
CSc1nc2cc(Cl)ccc2s1	-3.5%
Cc1cc(S(=O)(=O)NCCN2CCOCC2)c(C)s1	1.5%
COc1ccc(NCc2ccc(OC)c(OC)c2)cc1	-7.9%
Cc1c(C(=O)OC(C)C)[nH]c2c1C(=O)CCC2	18%
COc1ccc(NC(=O)c2cc3n(n2)C(C(F)(F)F)CC(c2ccc4c(c2)OCO4)N3)cc1OC (configuration not stated)	69.1% (active)
Cc1ccc(C2(C(F)(F)F)NC(=O)N3CCN=C3S2)cc1 (configuration not stated)	76.6% (active)
O=C(Cc1ccc(Cl)cc1)Nc1ccc(-c2nnc(-c3ccco3)o2)cc1	4.4%
COc1ccc(N(CC(=O)N2CCc3ccccc32)S(=O)(=O)c2c(C)noc2C)cc1	2%
Fc1ccccc1CSc1nc2ncccc2[nH]1	-2.9%
O=S(=O)(c1ccc(C2CCCCC2)cc1)N1CCN(c2ncccn2)CC1	0.7%
N#Cc1c(NCCO)nc(NCc2ccccc2)c2c1CCN(Cc1ccccc1)C2	40.8%
